Assay outcomes as filed in PubChem BioAssay.
In the library only some 3.1% were active in any assay of this set; here they are far more common.
Nrf2 block: Nrf2 pathway inhibition; A549 ARE-Fluc reporter, luciferase luminescence, 18-24 h; Potency, µM (top dose mostly 46 µM), for inactives: at the top dose activity change, negative = inhibition, usual class: inhibitors; hit rate 2.1% among 360,000; AID 504444; also: % is scaled to controls: 0 for no effect and ±100 for the full control effect; nearly all actives have a fitted effect of over 60% in size
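Reporter: ARE-Fluc in A549. Exposure: 18-24 h, 37 °C, 5% CO2, 5% FBS OPTI-MEM. Readouts: fluorescent cytotoxicity (CellTiter-Fluor), then luminescent Nrf2 signal after BugLite.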
A549 viability: counter-screen for Nrf2 inhibitors: cytotoxicity in A549 cells; A549 ARE-Fluc cells, CellTiter-Fluor viability, 18-24 h; hit rate 0.16% among 390,000; Potency, µM (highest dose often 46 µM), for inactives: top-dose activity change, negative = cytotoxicity, most hits filed as inhibitors; also: % is scaled to controls: 0 for no effect and ±100 for the full control effect
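A549 ARE-Fluc cells in 5% FBS OPTI-MEM, 5000 cells/well, rested 2 h then exposed to compounds in concentration-response for 18-24 h at 37 °C. Viability by CellTiter-Fluor fluorescence (Ex 405/Em 525) after 30 min; luciferase luminescence (BugLite, 15 min, RT) read afterwards.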
TrxR1 substrate: rat thioredoxin reductase 1 substrate activity; hit rate 0.01% among 390,000; AID 588456; O89049; Potency, µM (highest dose often 114 µM), inactives show top-dose activity change, negative = substrate turnover; purified TrxR1 substrate turnover, NADPH consumption readout; also: % is scaled to controls: 0 for no effect and ±100 for the full control effect; nearly all actives have a fitted effect of over 50% in size
Target sequence (O89049 whole entry, looked up): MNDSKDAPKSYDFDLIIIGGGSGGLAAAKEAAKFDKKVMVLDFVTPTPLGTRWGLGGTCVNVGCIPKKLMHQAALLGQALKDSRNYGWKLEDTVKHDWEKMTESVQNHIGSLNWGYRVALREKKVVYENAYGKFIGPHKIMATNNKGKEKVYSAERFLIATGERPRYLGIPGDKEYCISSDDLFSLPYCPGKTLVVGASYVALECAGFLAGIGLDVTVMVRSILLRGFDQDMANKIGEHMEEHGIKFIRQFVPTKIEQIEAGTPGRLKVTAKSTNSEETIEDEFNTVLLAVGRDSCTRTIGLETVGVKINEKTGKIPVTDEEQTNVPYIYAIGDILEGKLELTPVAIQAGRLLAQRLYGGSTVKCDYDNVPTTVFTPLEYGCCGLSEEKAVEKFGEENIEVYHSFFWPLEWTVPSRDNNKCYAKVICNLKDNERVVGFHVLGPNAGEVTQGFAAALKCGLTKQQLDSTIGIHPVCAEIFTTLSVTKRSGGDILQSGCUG
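Rat TrxR1, dispensed at 90 nM, was prereduced with 400 uM NADPH (final) for 5 min at ~22 deg C, then incubated with compound 15 min before 400 uM selenite. A first-read NADPH fluorescence drop versus no-compound background flagged substrates.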
Mito fusion yeast: mitochondrial division inhibition or fusion activation; S. cerevisiae fusion-defective mutant growth rescue, CellTiterGlo 48 h; Potency, µM (titrated, usually from 46.1 µM), inactives show top-dose growth rescue (activation), actives largely listed as activators; hit rate 0.23% among 320,000; also: % of control where 0% means no effect; nearly all actives have a fitted effect of over 45% in size
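Compounds are tested for their ability to restore growth of mitochondrial fusion-defective yeast strains at non-permissive 37C in YPEG medium over 48 hours. Viability is quantified by luciferase luminescence.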
TrxR1 inh: blocks rat thioredoxin reductase 1; O89049; recombinant rTrxR1, NADPH fluorescence consumption, selenite substrate; Potency, µM (top dose mostly 114 µM), for inactives: top-dose activity change, negative = inhibition, hits mostly inhibitors; hit rate 1% among 390,000; AID 588453; also: % is scaled to controls: 0 for no effect and ±100 for the full control effect; nearly all actives have a fitted effect of over 65% in size
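Rat TrxR1 (90 nM in the dispensed reagent) was pre-reduced with 400 uM NADPH for 5 min at room temperature, then incubated with compound for 15 min. After 400 uM selenite was added, NADPH fluorescence (Ex 340/Em 450 nm) was followed for 8 min.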
mIDH1 inhibitor: inhibitors of human mutant IDH1 R132H | O75874 | Potency, µM (top dose mostly 76.6 µM), for inactives: at the highest dose activity change, negative = inhibition, actives largely listed as inhibitors | hit rate 0.093% among 390,000 | IDH1-R132H enzyme, NADPH consumption, diaphorase/resazurin fluorescence | AID 602179; also: % is scaled to controls: 0 for no effect and ±100 for the full control effect; nearly all actives have a fitted effect of over 65% in size
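IDH1-R132H (0.5 ug/mL dispensed) in pH 7.5 Tris buffer was preincubated 30 min with compound, then given a substrate mix of 0.016 mM NADPH and 2 mM alpha-KG for 80 min at room temperature; remaining NADPH was read by diaphorase/resazurin fluorescence.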
* = called active by the depositor; [ ] = another dose, or the depositor's remark. Calls follow the shape of the dose curve; as a rule, active = well fitted curve in the direction sought with a large enough effect; inconclusive = small, poorly fitted or top-dose-only effect, or another doubt; inactive = no such curve, though single readings can be large; an effect the other way counts as inactive or inconclusive. Potency is read from the fitted curve at half-maximal effect.

What do the screens show for `CCOC(=O)N1CCN(c2ncnc3c2[nH]c2ccc(OC)cc23)CC1`?
Nrf2 block: inconclusive; A549 viability: -10.1%; TrxR1 substrate: 35.9%[57.1 µM]; Mito fusion yeast: -2.5%; TrxR1 inh: 11.4%[57.1 µM]; mIDH1 inhibitor: 4.3%

How did CCOc1ccccc1N1C(=O)CC(Sc2n[nH]c(-c3ccccc3)n2)C1=O (centres undefined) do in these assays?
Nrf2 block: 1.1%; A549 viability: 1.1%; TrxR1 substrate: 6.7%[57.1 µM]; Mito fusion yeast: -6.2%; TrxR1 inh: 1µM*; mIDH1 inhibitor: 14.9%

Results for COc1cccc(NC(=O)c2ccc(-c3nc(COc4ccccc4)c(C)o3)cc2)c1 ?
A549 viability: -3.6%; TrxR1 substrate: -10.1%[57.1 µM]; TrxR1 inh: 10.3%[57.1 µM]; mIDH1 inhibitor: 12.0%

How did CCOc1ccc(N(CC(=O)Nc2ccc(C)c(C)c2)S(=O)(=O)c2c(C)noc2C)cc1 do in these assays?
Nrf2 block: 13µM*; A549 viability: -12.2%; TrxR1 substrate: -19.6%; Mito fusion yeast: 25.7%; TrxR1 inh: -20.5%; mIDH1 inhibitor: -12.5%

What do the screens show for `O=C(CC1C(=O)NCCN1CC1CCCCC1)NCc1ccccc1Cl` (centres undefined)?
Nrf2 block: 0.3%; A549 viability: -0.9%; TrxR1 substrate: 1.0%[57.1 µM]; Mito fusion yeast: 0.6%; TrxR1 inh: 15.8%[57.1 µM]; mIDH1 inhibitor: -1.9%

How did CCc1nn(CC(=O)NCCc2ccc(OC)c(OC)c2)c(=O)c2cc3occc3n12 do in these assays?
Nrf2 block: 11.7%; A549 viability: 3.4%; TrxR1 substrate: -7.0%; TrxR1 inh: -15.8%; mIDH1 inhibitor: 14.6%

What do the screens show for `Cc1cc(C)nc(NC(=NCCc2c[nH]c3ccccc23)NC(=O)C(C)(C)C)n1`?
Nrf2 block: 20.6µM*; A549 viability: inconclusive; TrxR1 substrate: 6.7%[57.1 µM]; Mito fusion yeast: 0.9%; TrxR1 inh: 24.4%[57.1 µM]; mIDH1 inhibitor: 2.4%

How did CN(C)c1ccc(/C=C2\C=Cc3ccccc32)cc1Cl do in these assays?
TrxR1 substrate: -8.9%; TrxR1 inh: -12.6%

How did Cc1ccc(NS(=O)(=O)c2ccc(Cl)c(C(=O)Nc3ccccc3-c3nc4ccccc4[nH]3)c2)cc1C do in these assays?
Nrf2 block: 23.1µM*; A549 viability: -27.4%; TrxR1 substrate: 69.1%; Mito fusion yeast: inconclusive; TrxR1 inh: 49.7%; mIDH1 inhibitor: 5.8%

How did Cc1ccc(C)c(-n2[nH]c3c4c(ccc3c2=O)C(=O)c2ccccc2C4=O)c1 do in these assays?
Nrf2 block: 23.1µM*; A549 viability: inconclusive; TrxR1 substrate: -3.5%; Mito fusion yeast: 1.1%; TrxR1 inh: -2.2%; mIDH1 inhibitor: -5.1%

What do the screens show for `CCCOc1ccccc1NC(=O)/C=C/C(N)=O`?
A549 viability: -6.3%; TrxR1 substrate: 7.7%; Mito fusion yeast: -6.0%; TrxR1 inh: 12.6µM*; mIDH1 inhibitor: 1.4%

Results for CN(CC(=O)NCc1ccccc1)CC(=O)Nc1ccc(Cl)c(C(F)(F)F)c1 ?
Nrf2 block: -15.4%; A549 viability: -1.3%; TrxR1 substrate: 5.6%; Mito fusion yeast: -17.0%; TrxR1 inh: 27.5%; mIDH1 inhibitor: -10.1%

What do the screens show for `O=C(CSc1nnc(NC(=O)C2CC(=O)N(c3ccc(F)cc3)C2)s1)NCc1ccco1` (centres undefined)?
Nrf2 block: 14.0%; A549 viability: 7.6%; TrxR1 substrate: 7.4%; Mito fusion yeast: 3.4%; TrxR1 inh: 31.6µM*; mIDH1 inhibitor: -3.7%

Results for Cc1c(P(=S)(c2ccccc2)c2ccccc2)c2ccccc2n1C(=O)NCc1ccccc1 ?
Nrf2 block: -14.4%; A549 viability: -2.0%

What do the screens show for `NCCCN(Cc1ccc(Cl)c(Cl)c1)c1ccccn1`?
Nrf2 block: 7.7%; A549 viability: -11.1%; TrxR1 substrate: 7.9%; TrxR1 inh: -4.7%

What do the screens show for `Clc1ccc(-c2csc(=Nc3cccnc3)n2CCCn2ccnc2)cc1Cl`?
Nrf2 block: inconclusive; A549 viability: -8.2%; TrxR1 substrate: -16.9%; Mito fusion yeast: 8.8%; TrxR1 inh: -22.6%; mIDH1 inhibitor: -0.9%

How did COc1ccc(C2/C(=C(\O)c3ccc4c(c3)OCCO4)C(=O)C(=O)N2CCCN(C)C)c(OC)c1 (centres undefined) do in these assays?
Nrf2 block: -4.2%; A549 viability: -12.4%; TrxR1 substrate: -8.4%; Mito fusion yeast: -1.3%; TrxR1 inh: 10µM*; mIDH1 inhibitor: 3.4%

Results for COc1[nH]c(/N=C/c2ccco2)c(C#N)c1C#N ?
Nrf2 block: 16.0%; A549 viability: 7.0%; TrxR1 substrate: 2.9%; TrxR1 inh: inconclusive

What do the screens show for `CC(=O)Nc1ccccc1-c1nc2ccccc2n(CC(=O)c2ccc(C)c(C)c2)c1=O`?
Nrf2 block: 15.7%; A549 viability: 5.9%; TrxR1 substrate: 7.7%; TrxR1 inh: 1.9%; mIDH1 inhibitor: 22.8%

Results for Cc1ccc(NC(=O)c2ccc3c(c2)CCC(=O)N3)cc1C ?
Nrf2 block: 4.8%; A549 viability: 1.5%

How did CCc1oc2ccccc2c1C(=O)CCN1CCCCC1 do in these assays?
Nrf2 block: 0.3%; A549 viability: 7.8%; TrxR1 substrate: 3.5%; Mito fusion yeast: -19.4%; TrxR1 inh: 0.112µM*; mIDH1 inhibitor: -0.2%

How did COc1ccc(Br)cc1CN(C)C(=O)c1ccc2c(c1)NC(=O)C(C)S2 (centres undefined) do in these assays?
Nrf2 block: 4.0%; A549 viability: 5.2%; TrxR1 substrate: 7.9%[57.1 µM]; Mito fusion yeast: -4.0%; TrxR1 inh: 3.0%[57.1 µM]; mIDH1 inhibitor: -2.4%

How did COc1ccc(-c2c[n+]3c(n2-c2ccccc2)CCCCC3)cc1 do in these assays?
Nrf2 block: inconclusive; A549 viability: -11.4%; TrxR1 substrate: -6.2%; Mito fusion yeast: 1.9%; TrxR1 inh: -11.2%; mIDH1 inhibitor: 3.5%

Results for CCOc1ccc(C2/C(=C(\O)c3ccc4c(c3)OCCO4)C(=O)C(=O)N2CCCN2CCOCC2)cc1 (centres undefined) ?
Nrf2 block: -0.3%; A549 viability: -2.1%; TrxR1 substrate: -13.5%; Mito fusion yeast: 2.1%; TrxR1 inh: inconclusive; mIDH1 inhibitor: -0.4%

Results for CCOc1c(Cl)cc(/C=N/NC(N)=S)cc1OC ?
Nrf2 block: 20.6µM*; A549 viability: 5.3%; TrxR1 substrate: 7.3%[57.1 µM]; Mito fusion yeast: 0.1%; TrxR1 inh: 3.8%[57.1 µM]; mIDH1 inhibitor: 5.6%

Results for Cc1cc(-c2csc(N)n2)c(C)n1Cc1ccco1 ?
Nrf2 block: 12.7%; A549 viability: -1.7%; TrxR1 substrate: -4.4%; Mito fusion yeast: 6.7%; TrxR1 inh: 15.8µM*; mIDH1 inhibitor: 2.5%

Results for Cc1oc(-c2cc(F)ccc2F)nc1CN1CCC(C(=O)N2CCOCC2)CC1 ?
Nrf2 block: 9.4%; A549 viability: -7.2%; TrxR1 substrate: 4.0%; Mito fusion yeast: 0.4%; TrxR1 inh: 4.0%; mIDH1 inhibitor: -2.2%

How did CCN(c1ccc(Cl)cc1)S(=O)(=O)c1nnc(NC(=O)C2CCCCC2)s1 do in these assays?
Nrf2 block: -11.1%; A549 viability: 13.4%; TrxR1 substrate: 8.4%; TrxR1 inh: 59.7%; mIDH1 inhibitor: -15.9%
